# Screens: PubChem, several laboratories
# Bcl-xL primary – blocks human Bcl-xL binding to Bim BH3 peptide; inhibition, % at 10.9 µM; Q07817; hit rate 0.7% among 320,000; GST-Bcl-xL / FITC-Bim BH3 peptide fluorescence polarization; AID 2129;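 active = inhibition above the mean of all tested compounds plus 3 SD, cutoff set per campaign, cut at about 30% in these data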;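 also: inhibitors lower millipolarization by displacing the labeled peptide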
# MEX-5 binding – C. elegans MEX-5 TCR-2 RNA binding activity; Q9XUB2; MEX-5/FITC-TCR2 RNA binding, fluorescence polarization; stronger effect = lower value; activity score (negative = inhibition of binding), % at 10 µM; hit rate 0.38% among 300,000;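 active = inhibition past about -25% in most replicates, and total fluorescence under double the plate's negative control median, limit read from the data; inconclusive = replicates evenly split on the limit, or fluorescence at least double controls; inactive = too little inhibition in most replicates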
# eLon inh – E. coli protease La inhibition; hit rate 0.42% among 360,000; P0A9M0; inhibition, % at 7.94 µM; purified E. coli Lon protease, fluorescence polarization; in the data active = inhibition above about 13%, passing the limit was not always enough
# Target sequence (P0A9M0 whole entry, looked up): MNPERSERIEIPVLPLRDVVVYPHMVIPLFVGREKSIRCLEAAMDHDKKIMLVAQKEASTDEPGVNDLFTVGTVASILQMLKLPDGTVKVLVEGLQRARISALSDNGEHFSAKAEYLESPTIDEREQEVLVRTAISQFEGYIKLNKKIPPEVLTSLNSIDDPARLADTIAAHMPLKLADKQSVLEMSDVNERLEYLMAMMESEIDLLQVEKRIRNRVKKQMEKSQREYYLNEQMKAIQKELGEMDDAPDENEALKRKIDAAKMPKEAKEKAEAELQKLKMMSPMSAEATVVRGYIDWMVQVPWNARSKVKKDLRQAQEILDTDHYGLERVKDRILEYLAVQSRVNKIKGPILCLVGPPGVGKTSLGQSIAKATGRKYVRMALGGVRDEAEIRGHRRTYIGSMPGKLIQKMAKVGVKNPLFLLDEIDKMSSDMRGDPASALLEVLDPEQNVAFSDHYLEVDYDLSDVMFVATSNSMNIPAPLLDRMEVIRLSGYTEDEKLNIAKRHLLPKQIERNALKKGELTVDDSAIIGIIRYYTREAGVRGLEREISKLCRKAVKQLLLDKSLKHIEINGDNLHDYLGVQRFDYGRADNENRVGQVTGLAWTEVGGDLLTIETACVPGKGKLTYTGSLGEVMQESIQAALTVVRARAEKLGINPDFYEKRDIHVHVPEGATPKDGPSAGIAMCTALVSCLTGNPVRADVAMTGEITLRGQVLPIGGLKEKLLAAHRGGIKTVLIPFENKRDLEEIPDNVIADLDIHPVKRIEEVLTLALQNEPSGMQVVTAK
# GLD-1 TGE inh – GLD-1-TGE RNA interaction inhibition (C. elegans) | purified GLD-1 + fluorescein TGE RNA, fluorescence polarization | inhibition, % at 5.96 µM | hit rate 0.44% among 320,000 | Q17339;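 active = percent inhibition above a per-plate cutoff, the plate mean of test compounds plus 3 SD, cut at about 30% in these data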
# EBV gp42 inh – EBV gp42 inhibition | Q1HVG2 | Fluorescence polarization binding assay, mP read-out | inhibition, % (tested at 21.74 µM) | AID 1085 | hit rate 0.42% among 220,000; in the data active = inhibition above about 50%
# A number is an active result; . = inactive; ? = inconclusive; / = not tested or not shown. Rows were chosen to be rich in hits. Some 1.3% of all compounds tested hit in one or more screens of this group.
SMILES,Bcl-xL primary,MEX-5 binding,eLon inh,GLD-1 TGE inh,EBV gp42 inh
Cc1ccc(C)n1-c1ccccc1N,92,.,/,99,.
Cc1ccc(S(=O)(=O)N2CC3(O)CN(C(=O)OC(C)C)N(C(=O)OC(C)C)CC3(OC(=O)NCc3ccco3)C2)cc1 (stereo unspecified),/,/,.,/,/
Cc1cc(Cl)ccc1OC(C)C(=O)NNC(=O)C1CCCCC1C(=O)O (stereo unspecified),/,.,.,/,/
N#Cc1c2ccc(OCC(=O)NCc3ccco3)cc2n2ccccc12,.,.,.,.,/
O=S(=O)(O)c1cc(O)c2c(O)c(N=Nc3cc(Cl)ccc3O)c(S(=O)(=O)O)cc2c1,.,-46,45,.,/
NS(=O)(=O)c1ccc(Nc2nc(-c3ccc(O)cc3O)cs2)cc1,.,-45,.,.,.
CCOC(=O)c1ccc(-c2ccc(C=O)o2)cc1,.,-27,.,.,.
Cc1cc(/C=N/Nc2ccc([N+](=O)[O-])cn2)c(C)n1-c1ccc(C(=O)O)cc1,.,.,.,.,61.4
Cc1ccc(CCNC(=O)C2CCCN(S(=O)(=O)c3c(C)noc3/C=C/N(C)C)C2)cc1 (stereo unspecified),.,/,.,.,.
CCN(CC)c1ccc(/C=N/N2C(=O)c3ccccc3C2=O)c(O)c1,.,.,.,.,.
CCC(C)C(NC(N)=O)C(=O)Nc1ccc(C(=O)OC)cc1 (stereo unspecified),.,.,.,.,.
CCCn1nc(-c2ccccc2)c2nc3ccccc3nc21,.,/,/,.,65
COc1ccc(CCNc2nc(-c3cccnc3)cs2)cc1OC,.,.,.,.,138
Cc1cccc(C(=O)N=c2c(C#N)cc3c(=O)n4cccc(C)c4nc3n2Cc2ccco2)c1,43.1,.,.,.,.
CCCCOc1cccc(C(=O)N(Cc2ccccc2)C2CCS(=O)(=O)C2)c1 (stereo unspecified),.,.,.,.,/
Nc1nc2ncc(C(=O)c3cc(Cl)cc(Cl)c3O)cc2s1,32,.,.,.,.
CCOc1ccc2nc(SCC(=O)Nc3cc4c(cc3C(C)=O)OCO4)[nH]c2c1,.,.,.,.,.
COC(=O)C(Nc1nccs1)(OC)C(F)(F)F (stereo unspecified),61,.,.,.,60
O=c1cc(-c2ccc([N+](=O)[O-])cc2)nc2cc(-c3ccc(Cl)cc3)[nH]n12,.,/,/,.,83
O=C(c1cc(COc2ccc(F)cc2F)on1)N1CC2C[C@@H]3CC1C[C@H](C2)C3,.,.,.,.,/
C=CCn1c(O)c(N=Nc2ccccc2C)c2ccccc21,.,.,/,.,68
CCCCC(Sc1nc(N)c(NC(=O)c2ccco2)c(=O)[nH]1)C(=O)O (stereo unspecified),31,.,.,.,/
COC(=O)COc1ccc(C2Nc3c(Cl)ccc(C(=O)O)c3C3C=CCC32)cc1 (stereo unspecified),43,.,.,.,.
CCCc1[nH]nc2c1C1(CCN(C(=O)OCc3ccccc3)CC1)C(C#N)=C(N)O2,.,.,.,.,.
Fc1ccccc1C(c1nnnn1C1CCCC1)N1CCN(Cc2ccccc2)CC1 (stereo unspecified),.,.,.,.,85
SMILES,Bcl-xL primary,MEX-5 binding,eLon inh,GLD-1 TGE inh,EBV gp42 inh
CSc1ccccc1NC(=O)CSc1nnnn1-c1ccccc1SC,.,.,.,.,.
COCCCNC(=O)c1ccc(Cn2c(=O)c3ccccc3n(Cc3ccccc3C#N)c2=O)cc1,.,.,.,.,.
Cc1cccn2c(=O)c3cc(C#N)c(=NC(=O)c4ccccc4)n(Cc4ccco4)c3nc12,34.7,.,.,.,/
N#C/C(=N\Nc1ccc(Cl)cc1)C(=O)c1ccsc1,.,-38.5,.,.,.
COc1ccc(NC(=O)COc2ccccc2C(N)=O)cc1S(=O)(=O)N1CCCCC1,/,/,.,/,/
COc1ccc(C(=O)Nc2ccnn2C2CCN(CC3CC=CCC3)CC2)cc1 (stereo unspecified),/,.,.,/,/
O=C(NN1C(=O)/C(=C/C=C/c2ccco2)SC1=S)c1ccccc1O,.,.,.,.,.
CC(C)=C(C#N)c1nc2ccccc2s1,.,.,.,.,.
COc1cc(C2C(C#N)=C(N)OC3=C2C(=O)CCC3)c([N+](=O)[O-])cc1OC (stereo unspecified),156,-63,50,98,83
CCOC(=O)C1=C(N)Oc2cc(O)ccc2C1c1ccc(C)cc1 (stereo unspecified),.,.,.,.,/
COc1ccc2nc(N=Nc3ccc(N(C)C)cc3)sc2c1,/,/,.,/,.
O=C(Nc1nccs1)c1cccc(N2C(=O)c3cccc4c([N+](=O)[O-])ccc(c34)C2=O)c1,43,.,.,69,.
CCN(Cc1ccccc1)C(=O)CC(=O)N(CC)Cc1ccccc1,.,.,.,.,/
COc1ccc(-c2cc(-c3ccco3)[nH]c(=O)c2C#N)cc1OC,46,.,.,.,.
Cc1cc(C=C2C(=O)c3ccccc3C2=O)c(C)n1-c1ccc(C(=O)O)cc1,.,.,.,.,.
CCOC(=O)c1cc2c(c(-c3ccccc3)n1)[C@H](CCO)N(S(=O)(=O)C(C)(C)C)C2,/,/,.,/,/
Cc1ccc(NC(=O)c2cnccn2)nc1,/,.,.,/,/
COc1ccc(C(=O)NC2(C(F)(F)F)C(=O)N(Cc3ccco3)C3=C2C(=O)CC(C)(C)C3)cc1OC (stereo unspecified),.,?,.,.,77
CCCCC(NC(=O)Cc1c(C)c2cc3c(-c4ccccc4)coc3c(C)c2oc1=O)C(=O)O (stereo unspecified),.,.,.,.,/
CS(=O)(=O)Nc1nc2n(n1)C(c1ccccc1)C=C(c1ccc(Br)cc1)N2 (stereo unspecified),156.8,-68.8,99.3,157.4,58.0
N=c1c(S(=O)(=O)c2ccc(Br)cc2)cc2c(=O)n3ccccc3nc2n1C1CCCCC1,.,-45,.,.,/
O=C1CN(C(=O)COC(=O)CCC(=O)c2ccc(F)cc2)c2ccccc2N1,/,/,.,.,/
C=CCN1C(=O)c2cccc3c(Br)ccc(c23)C1=O,.,.,.,.,.
COc1cccc(-c2nc3ccccc3s2)c1O,.,.,.,.,.
COc1cccc(C(=O)NCC2CCN(c3ccc(S(=O)(=O)N4CCOCC4)cc3)CC2)c1,.,-30,.,.,.
SMILES,Bcl-xL primary,MEX-5 binding,eLon inh,GLD-1 TGE inh,EBV gp42 inh
O=C(O)CC(C(=O)O)N1C(=O)/C(=C/C=C/c2ccco2)SC1=S (stereo unspecified),41,-66,.,.,.
O=C(O)CCN1C(=O)/C(=C/c2ccc(-c3nc4ccccc4s3)o2)SC1=S,.,?,.,.,.
CC(=O)n1c(C=Nc2ccc(Cl)cc2)c(O)c2ccccc21,81,?,.,.,125
CC(=O)c1cccc(NC(=O)CNC(=O)Cc2ccccc2)c1,.,.,.,.,/
Cc1ccc(C(NC(=O)C2CCCCC2)c2c(O)ccc3ccccc23)cc1 (stereo unspecified),.,.,.,.,60
Cc1cc(C2C(C#N)=C(N)OC3=C2C(=O)CCC3)c(C)s1 (stereo unspecified),.,.,.,.,.
O=C(NCC1CCN(c2ccc(S(=O)(=O)N3CCOCC3)cc2)CC1)c1cccc(Cl)c1,.,.,.,.,.
O=C(NNC(=O)C1CC1)c1ccccc1[N+](=O)[O-],/,/,.,/,/
COc1ccccc1C(=O)NC(=O)COC(=O)Cn1cnc2c1c(=O)n(C)c(=O)n2C,.,.,.,.,/
CCSc1sccc1C1C(C#N)=C(N)N(c2cccnc2)C2=C1C(=O)CCC2 (stereo unspecified),31,.,.,.,.
